Rows were chosen to be rich in hits. Some 7.9% of all compounds tested hit in one or more screens of this group.
Lassa entry inh: qHTS for Inhibitors of binding or entry into cells for Lassa Virus. Lassa virus pseudotype entry inhibition, cell reporter. Potency, µM (doses to about 37.9 µM), for the others: at the highest dose activity change, negative = inhibition, usual class: inhibitors. hit rate 1.2% among 300,000. AID 540256, 2011; calls by dose curve; tested in HEK293 cells; further: potency means the concentration at half of the fitted maximal effect; nearly all actives have a fitted effect of over 50% in size
FMDV inh: High Throughput Screening for Foot and Mouth Disease Virus Antivirals; FMDV antiviral cell-based qHTS; Potency, µM (highest dose often 57.9 µM), for inactives: at the highest dose activity change, negative = inhibition, actives largely listed as inhibitors; hit rate 1.2% among 410,000; AID 1159524, 2015; calls by dose curve; tested in HEK293T cells; further: read-out not given here; potency means the concentration at half of the fitted maximal effect; nearly all actives have a fitted effect of over 45% in size
HCV inh: qHTS Assay for Inhibitors of Hepatitis C Virus (HCV); Huh7.5.1 HCVcc-Cre infection, luciferase reporter, 44 h; Potency, µM (top dose mostly 41.8 µM), without a hit: at the top dose activity change, negative = inhibition, actives largely listed as inhibitors; hit rate 3.4% among 340,000; active means well fitted inhibition curve with a large enough effect; inconclusive means small, poorly fitted or top-dose-only effect, or another doubt; inactive means no such curve, though single readings can be large or run the other way; further: potency means the concentration at half of the fitted maximal effect
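HCVcc-Cre virus at an moi near 0.5 was added right after compound to cells cultured 4 h from seeding (1,000 cells/well). Luciferase activity was determined 44 h later, 15 min after substrate addition at RT.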
HCMV inh: qHTS Assay for inhibitors of the human cytomegalovirus (HCMV); HFF cells, HCMV-luciferase reporter, 72 h; active compounds read low; activity change, negative = inhibition, % at 57.5 µM; hit rate 4.5% among 410,000; in the data active means activity change below about -60%; inconclusive means no clear call, values can overlap the other calls; inactive means above about -39%
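Two-dose cell screen: HFF monolayers treated with compounds and infected with luciferase-expressing HCMV at 1 PFU/cell, 72 h at 37C, then lysed for luciferase measurement.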
Marburg entry inh: qHTS for inhibitors of binding or entry into cells for Marburg Virus; Marburg virus pseudotyped entry inhibition, cell reporter; Potency, µM (top dose mostly 37.8 µM), for inactives: at the highest dose activity change, negative = inhibition, usual class: inhibitors; hit rate 1.8% among 300,000; AID 540276, 2011; calls by dose curve; tested in HEK293 cells; further: potency means the concentration at half of the fitted maximal effect
An asterisk follows results filed as active; u = inconclusive; x = no result shown; [ ] = dose if it differs, or a comment. On the % scale 0 is the no-effect control and ±100 the full control effect.

SMILES	Lassa entry inh	FMDV inh	HCV inh	HCMV inh	Marburg entry inh
O=C(c1ccc(Br)cc1)c1cc(-c2ccccn2)c(N2CCOCC2)s1	-29%	u	u	55	u
O=C(Nc1ccc2nc3n(c(=O)c2c1)CCCCC3)c1cccc(C(F)(F)F)c1	u	u	x	-69*	20%[46.1 µM]
CCCNC(=O)CCc1nnc2ccc(N3CCN(c4cccc(OC)c4)CC3)nn12	-23%[46.1 µM]	-6%	x	u	x
O=C(CSc1nc2nc3c(cc2c(=O)n1-c1ccccc1)CCCC3)Nc1cccc2ccccc12	4%	-22%	u	-32	u
O=[N+]([O-])c1cc(Cl)c(O)c2ncccc12	u	-30%	-15%	-98*	u
CCc1ccc2nc3nc(C)cc(C)c3c(N)c2c1	u	x	u	-12	u
CCOC(=O)c1sc2nc(C)nc(NCc3ccc(F)cc3)c2c1C	u	-11%	u	u	u
NCCCC(=O)N1c2ccccc2Sc2ccc(Cl)cc21	0.71µM*	-23%	5µM*	23	u
CNC(=O)[C@@H]1C[C@@H](NCc2cccc(Oc3ccccc3)c2)CN1C(C)C	x	-13%	x	x	x
Cc1cc(C(=O)C(C)Sc2cccc[n+]2[O-])c(C)n1-c1ccc(Cl)cc1 (stereo unspecified)	u	-7%	4.5µM*	-26	u
CCCc1cc(=O)oc2c3c(cc(OCC(=O)NCc4ccccn4)c12)OC(C)(C)CC3	x	-26%	10µM*	u	x
COc1ccccc1Nc1nc(NCC(C)C)nc(N)c1[N+](=O)[O-]	-6%	u	u	-85*	3%[46.1 µM]
COc1ccccc1N1CCN(CCCCN2C(=O)c3ccccc3C2=O)CC1	u	-15%	u	-102*	u
O=C(Nc1ccc(F)cc1)c1ccc2c(=O)n3c(nc2c1)CCCCC3	4%[46.1 µM]	-9%	u	33	x
Cc1c(C(=O)c2cccc3ccccc23)c2cccc3c2n1[C@H](CN1CCOCC1)CO3	21µM*	-29%	u	-98*	8.9µM*
CCOCc1cnc(C)nc1NCC(=O)c1c(C)[nH]c2cc(C)ccc12	-1%	x	-13%	-101*	1%
COc1nnc(-c2ccccc2)s1	6%	25%	10%	23	u
COc1cccc2cc(/C(=N/O)c3ccc(Br)cc3)oc12	-22%	-19%	-29%	-66*	-29%
COc1cccc(/C=C2\SC(=O)N(CCC(=O)N3CCCCC3CCO)C2=O)c1 (stereo unspecified)	x	-24%	u	-35	x
Cc1cccc(NC(=O)CSc2cccc3cccnc23)c1	x	13%	7%	-16	x
CC(=O)N1CCC2(CC1)CCN(c1ccccc1)CC2	x	-19%	x	x	x
COc1ccc(NC(=O)CCN2C(=O)c3ccccc3C2=O)c(OC)c1	2%	5%	1%	6	-3%
Cc1ccc(C)c(NC(=O)C(=O)NCCc2csc3nc(-c4ccccc4C)nn23)c1	11%[46.1 µM]	22µM*	x	-68*	x
CCS(=O)(=O)N1Cc2ccccc2CC1C(=O)NCCc1ccccc1 (stereo unspecified)	-1%[46.1 µM]	20%	-3%	0	-6%[46.1 µM]
Nc1c(N2CCN(c3ccccc3)CC2)c2ccccc2oc1=O	16%	-26%	2%	-100*	-18%
COc1ccc(CN2C(=O)C(n3cccc3)c3cc(OC)ccc32)cc1 (stereo unspecified)	x	x	x	-23	x
Cc1cccc(NC(=O)CNC(=O)COC(=O)C2CC2C)c1C (stereo unspecified)	4%	-2%	-7%	0	-2%
C=CCC[C@@H](Cc1ccc(F)cc1)C(=O)OC[C@@H]1CCCN1C(=O)[C@H](CC=C)CC(=O)N[C@H](CO)Cc1ccccc1	x	u	10µM*	42	x
CCOC(=O)C1(Cc2cccc(OC)c2)CCN(Cc2cc(OC)ccc2OC)CC1	u	3%	u	-40	u
Cc1nn2c(NCCCN(C)C)c3c(nc2c1-c1ccccc1)CCC3	-15%	-6%	u	-13	-23%

Screening results: PubChem BioAssay, National Center for Advancing Translational Sciences (NCATS)
